According to PubChem BioAssay AID720700 (The Scripps Research Institute Molecular Screening Center, 2013):
Several values for one entry are separate records, joined by “and”; a condition that tells them apart may be missing. Identical values can stand only once. In all, about 370,000 compounds went through this assay and about 3,100 (0.84%) were called active. The sample as a whole holds a higher share of actives than the screen did. Values without a mark were called inactive. No stated cut-off is given here; in the data, active means inhibition above about 9.5%; inactive means the rest.

What follows are compounds tested against 1-phosphatidylinositol 4,5-bisphosphate phosphodiesterase gamma-1 (Homo sapiens) (UniProt P19174) (assay: PLC-gamma1 enzyme inhibitors, primary screen, biochemical, fluorescence, purified enzyme (AID 720700)). Settings: purified PLC-gamma1, fluorogenic substrate, at 12.2 µM, hits give high values.
Sequence of 1-phosphatidylinositol 4,5-bisphosphate phosphodiesterase gamma-1 (Homo sapiens) (P19174 whole entry, looked up): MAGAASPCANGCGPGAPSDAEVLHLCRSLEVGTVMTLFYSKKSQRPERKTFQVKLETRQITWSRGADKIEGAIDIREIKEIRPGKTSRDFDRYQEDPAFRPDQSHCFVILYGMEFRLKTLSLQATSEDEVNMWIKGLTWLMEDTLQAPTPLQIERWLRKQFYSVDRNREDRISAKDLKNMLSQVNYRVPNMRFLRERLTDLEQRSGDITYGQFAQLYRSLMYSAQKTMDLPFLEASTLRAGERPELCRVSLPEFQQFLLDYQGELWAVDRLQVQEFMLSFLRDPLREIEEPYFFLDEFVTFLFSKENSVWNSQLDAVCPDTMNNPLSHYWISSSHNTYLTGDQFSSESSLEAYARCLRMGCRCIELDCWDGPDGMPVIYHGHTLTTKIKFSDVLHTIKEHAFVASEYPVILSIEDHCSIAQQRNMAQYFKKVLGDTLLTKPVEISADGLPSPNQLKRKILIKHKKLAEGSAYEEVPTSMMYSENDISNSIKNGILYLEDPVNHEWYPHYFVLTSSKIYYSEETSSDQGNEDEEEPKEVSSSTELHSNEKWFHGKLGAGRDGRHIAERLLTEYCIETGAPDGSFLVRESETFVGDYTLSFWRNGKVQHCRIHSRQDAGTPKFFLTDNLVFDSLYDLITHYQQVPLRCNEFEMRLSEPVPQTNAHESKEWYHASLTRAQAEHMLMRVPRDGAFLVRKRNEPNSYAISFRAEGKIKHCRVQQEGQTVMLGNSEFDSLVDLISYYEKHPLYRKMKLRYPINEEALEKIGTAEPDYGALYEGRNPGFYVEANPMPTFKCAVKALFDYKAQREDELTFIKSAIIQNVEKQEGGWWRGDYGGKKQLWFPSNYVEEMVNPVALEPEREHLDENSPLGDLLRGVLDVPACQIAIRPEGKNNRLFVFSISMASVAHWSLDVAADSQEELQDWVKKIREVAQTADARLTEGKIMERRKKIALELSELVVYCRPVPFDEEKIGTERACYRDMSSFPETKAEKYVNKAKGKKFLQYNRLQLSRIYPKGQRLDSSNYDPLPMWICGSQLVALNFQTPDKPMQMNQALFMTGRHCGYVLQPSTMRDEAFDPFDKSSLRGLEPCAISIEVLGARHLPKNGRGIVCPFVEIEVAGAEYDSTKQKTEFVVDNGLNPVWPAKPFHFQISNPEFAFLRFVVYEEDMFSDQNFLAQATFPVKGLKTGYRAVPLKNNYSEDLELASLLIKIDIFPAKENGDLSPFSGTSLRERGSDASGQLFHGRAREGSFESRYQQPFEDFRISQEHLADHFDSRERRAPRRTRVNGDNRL

| SMILES | inhibition |
| --- | --- |
| Cc1cc(-c2ccc(N)c(C)c2)ccc1N | 2.25% |
| O=C(NC1CCCCC1)N1Cc2cc(N3CCCCC3)ccc2-n2nncc2C1 | -5.89% |
| CC(=O)N1CN2CN(C(C)=O)CC(C(=O)c3ccc(Br)cc3)(C2)C1 | 11.9% (active) |
| CCN(CC)P(=O)(Oc1cccc(C)c1)N(CC)CC | 7.26% |
| COC(=O)C1=C(c2ccc(-c3ccccc3)c(F)c2)C[C@@H]2CC[C@H]1N2C(=O)NCc1ccc(F)cc1 | 11.8% (active) |
| CN(C)CCN(CC1CCCN(Cc2ccccc2F)C1)C(=O)Cc1ccc(F)c(F)c1 (stereo not given) | 1.2% |
| COC(=O)C1=C(c2cccc(OCc3ccccc3)c2)C[C@@H]2CC[C@H]1N2C(=O)NCc1ccc(Br)cc1 | 0.93% |
| CCOC(=O)C(O)(c1ccc(N)c(OC)c1)C(F)(F)F (stereo not given) | 0.45% |
| COC(=O)C1=C(c2ccc(F)cc2OCc2ccccc2)C[C@@H]2CC[C@H]1N2C(=O)NCc1ccc(Cl)cc1 | 4.35% |
| Oc1ccc2c3c1OC1[C@H](O)CC[C@@]4(O)[C@@H](C2)N(CC2CC2)CC[C@]314 (stereo not given in full) | -3.08% and -2.01% |
